From PubChem
CYP2C19 inh = blockers of cytochrome P450 2C19 activity – biochemical, luminescence, ADME assay, primary screen. 96,000 compounds, 21% hits. inhibition, % at 5 µM. CYP2C19 Supersomes, luciferin-H EGE luminescence, 30 min;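 active means CYP2C19 inhibition above a set limit at 5 µM in the primary screen, cut at about 50% in these data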;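 further: plate controls were negative control wells for no effect and 2.5 mM tranylcypromine positive control for full effect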
Target sequence (P33261 whole entry, looked up): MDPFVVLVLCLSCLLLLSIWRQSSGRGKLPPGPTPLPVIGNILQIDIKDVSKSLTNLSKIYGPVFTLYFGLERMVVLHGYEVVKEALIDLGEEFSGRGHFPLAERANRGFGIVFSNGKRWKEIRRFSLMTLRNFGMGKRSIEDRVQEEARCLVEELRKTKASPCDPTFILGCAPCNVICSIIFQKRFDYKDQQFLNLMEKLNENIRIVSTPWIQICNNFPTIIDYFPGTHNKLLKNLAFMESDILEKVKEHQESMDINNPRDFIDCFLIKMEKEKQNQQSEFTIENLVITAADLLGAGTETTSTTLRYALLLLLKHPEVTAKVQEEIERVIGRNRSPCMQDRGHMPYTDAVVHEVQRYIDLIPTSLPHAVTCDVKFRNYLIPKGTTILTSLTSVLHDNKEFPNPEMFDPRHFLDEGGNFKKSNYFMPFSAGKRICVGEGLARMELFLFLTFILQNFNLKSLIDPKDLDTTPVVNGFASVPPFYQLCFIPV
CYP2C19 activ = human CYP2C19 activators, primary screen, biochemical, luminescence; Cytochrome P450 2C19 (Homo sapiens), P33261; recombinant CYP2C19, luciferin-H EGE luminescence; hits give high values; 0 = fully inhibited enzyme, 1 = untreated enzyme; activation factor at 5 µM; 96,000 tested, under 10 active;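 active means activation factor of at least 2 at 5 µM in the primary screen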;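 further: 0 = wells with 2.5 mM tranylcypromine and 1 = vehicle-only wells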
CYP2C9 act = human CYP2C9 activators, primary screen, biochemical, luminescence; Cytochrome P450 2C9 (Homo sapiens), P11712; recombinant CYP2C9, luciferin-H conversion; hits give high values; factor 1 = untreated enzyme, 0 = blocked; activation factor at 5 µM; 96,000 compounds, 1.4% hits;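 active means activation factor of 2 or more for CYP2C9 at a 5 µM dose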;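 further: 0 = sulfaphenazole-blocked wells and 1 = vehicle-only wells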
sEH activator = soluble epoxide hydrolase activators, primary screen, biochemical, human sEH. 91,000 compounds, 0.04% hits. Bifunctional epoxide hydrolase 2 (Homo sapiens), P34913. activation, % at 2 µM. AID 717, 2007. purified human sEH enzymatic activity, activator screen; in the data active means activation above about 37%
sEH inhibitor = soluble epoxide hydrolase inhibitors, primary screen, biochemical, human sEH; AID 707, 2007; 91,000 compounds, 0.34% hits; Bifunctional epoxide hydrolase 2 (Homo sapiens), P34913; recombinant human sEH enzymatic activity assay; inhibition, % at 2 µM; in the data active means inhibition above about 80%
CYP2C9 inh = blockers of cytochrome P450 2C9 activity – biochemical, luminescence, ADME assay, primary screen | P11712 | 96,000 compounds, 20% hits | inhibition, % at 5 µM | CYP2C9 Supersomes, luciferin-H conversion;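 active means blocking of liver enzyme CYP2C9 beyond about 50% at 5 µM, limit read from the data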
* hit, by the source's call; . = no result shown. Rows were chosen to be rich in hits. Some 27% of all compounds tested hit in one or more screens of this group.

SMILES | CYP2C19 inh | CYP2C19 activ | CYP2C9 act | sEH activator | sEH inhibitor | CYP2C9 inh
CC(C)OP(=O)(OC(C)C)C(NC(=O)c1cccc([N+](=O)[O-])c1)C(N)=O (stereo not drawn) | 5.8 | 0.9 | 0.8 | -0.4 | -5.4 | 17.8
Cc1ccc(S(=O)(=O)CCc2nnc(NC(=O)COc3cccc(C)c3)s2)cc1 | -4.1 | 1 | 0.9 | -6.1 | 8.0 | 5.0
CCN(CC)c1ccc(C2Nc3cccc4cccc(c34)N2)c(O)c1 | 24.2 | 0.8 | 1.2 | 0.8 | 2.4 | -15.7
CCOc1ccccc1NC1c2ccccc2C(=O)N1c1cccnc1 (stereo not drawn) | 52.1* | 0.5 | 0.9 | 19.8 | -19.2 | 5.3
CCN(CC)c1nc2ccccc2n2cnnc12 | -0.4 | 1 | 0.8 | . | . | 15.2
CSc1ccc(-c2nnn(CC(=O)NCc3ccccc3)n2)cc1 | 34.3 | 0.7 | 0.7 | 2.3 | 2.9 | 33.3
Cn1ccnc1SCC(=O)NC1CCCCC1 | 91.9* | 0.1 | 1 | 4.1 | -4.5 | -4.6
Cc1cc(C)nc(N2CCCC(C(=O)NCc3cccc(C(F)(F)F)c3)C2)n1 (stereo not drawn) | 22.4 | 0.8 | 2.1* | -73.6 | 73.7 | -108.0
Cc1nc2c(C(=O)N3CCN(c4ccccn4)CC3)cnn2c(C)c1Cc1cccc(Cl)c1 | 98.2* | 0 | 0.3 | 4.7 | -4.1 | 73.9*
Cc1nn(C2CCS(=O)(=O)C2)c(Cl)c1/C=C/C(=O)OCC(=O)Nc1ccccc1OC(F)F (stereo not drawn) | 67.2* | 0.3 | 0.3 | 4.2 | -6.0 | 69.2*
O=C(NCCCn1ccnc1)c1cccc(S(=O)(=O)N2CCCCCC2)c1 | 95.4* | 0 | 0 | -16.0 | 15.1 | 100.1*
Cc1cc(C)c2[nH]c(=O)c(C(c3nnnn3Cc3ccc4c(c3)OCO4)N3CCCCC3)cc2c1 (stereo not drawn) | 34.0 | 0.7 | 0.8 | . | . | 22.7
COc1ccc(OC)c(-c2nc(C(N)=O)c3[nH]c(=O)n(-c4ccc(F)cc4)c3n2)c1 | 18.3 | 0.8 | 0.5 | 1.7 | 1.9 | 53.8*
O=C(N/C=N/OCc1ccc(Cl)cc1Cl)NOCc1c(Cl)cccc1Cl | -14.9 | 1.1 | 1.1 | -6.2 | 7.1 | -12.5
O=C(c1ccc(F)cc1)N1CCN(C2CC3CCC2C3)CC1 (stereo not drawn) | 75.6* | 0.2 | 1 | -7.3 | 6.9 | -1.8
O=C(c1ccc2nc(N3CCOCC3)sc2c1)N1CCCC1 | 0.8 | 1 | 0.8 | . | . | 16.3
COc1ccc(C(=O)NCc2oc(-c3ccccc3)cc2C(=O)O)cc1 | 3.3 | 1 | 0.6 | -7.4 | 7.5 | 42.5
COc1ccc(NC(C)=O)cc1NC(=O)CN1CCN(CC(=O)Nc2ccccc2Cl)CC1 | 45.9 | 0.5 | 0.8 | 13.7 | -13.3 | 23.1
Clc1ccccc1CSc1nnc(-c2ccncc2)o1 | 95.0* | 0.1 | 0.1 | 16.5 | -17.9 | 89.7*
Cc1ccc(SCCNC(=S)Nc2cc(C)ccc2C)cc1 | 53.8* | 0.5 | 0.6 | 0.9 | -0.6 | 42.3
CCOc1cc(C2C(C(=O)O)c3cc(OCC)c(OCC)cc3C(=O)N2C)ccc1O (stereo not drawn) | -15.2 | 1.2 | 1.2 | . | . | -18.8
CCOC(=O)C(NC(=O)CC)(Nc1cc(C)on1)C(F)(F)F (stereo not drawn) | 31.3 | 0.7 | 0.9 | 11.2 | -7.9 | 10.7
O=C(NCCCn1ccnc1)Nc1cccc(Cl)c1 | 95.8* | 0 | 0 | -10.3 | 11.4 | 100.0*
Cn1c(CN2CCOCC2)nnc1SCC(=O)NC1CCCCC1 | . | . | . | 0.3 | 0.8 | .
O=S(=O)(NCc1ccccc1)c1ccc(Cl)cc1 | 79.7* | 0.2 | 0.3 | 6.3 | -9.5 | 72.2*
SMILES | CYP2C19 inh | CYP2C19 activ | CYP2C9 act | sEH activator | sEH inhibitor | CYP2C9 inh
Nc1ccccc1-c1nnc(-c2ccc(-c3ccccc3)cc2)o1 | 20.3 | 0.8 | 0.6 | 10.0 | -8.5 | 40.4
CCc1nc(SCC(=O)Nc2sc(C)c(C)c2C(=O)OC)c2ccccc2n1 | 14.5 | 0.9 | 0.5 | -6.1 | 6.3 | 54.3*
COc1ccc(S(=O)(=O)NCC(=O)N(CC(=O)NCC2CCCO2)c2c(C)cccc2C)cc1 (stereo not drawn) | 19.5 | 0.8 | 0.3 | -11.3 | 10.4 | 67.8*
COCCN(C(=O)CCCC(=O)Nc1ccccn1)C(C(=O)NC1CCCCC1)c1ccc(C)cc1 (stereo not drawn) | 64.1* | 0.4 | 0.4 | 4.2 | -5.0 | 56.3*
COc1ccccc1CNC(=O)c1cnccn1 | 26.1 | 0.7 | 1.5 | 14.0 | -13.0 | -46.3
CCOC(=O)N1CCN(c2ccc(Cl)c(Cl)c2)CC1 | 15.1 | 0.8 | 0.7 | 7.9 | -6.2 | 27.6
O=C(CSc1nnc(Cc2ccccc2)o1)NCCN1C(=O)CSC1=O | 4.7 | 1 | 1 | 3.1 | -1.9 | -4.3
Cc1ccc(C(=O)CC(C(=O)O)c2cn(CCC#N)c3ccccc23)cc1 (stereo not drawn) | 8.4 | 0.9 | 0.6 | . | . | 40.1
Cn1c(=O)[nH]c(=O)c2[nH]c(CN3CCN(C(=O)c4ccco4)CC3)nc21 | -7.1 | 1.1 | 1 | -0.7 | 2.0 | 4.9
Clc1ccc(C2CC(c3ccco3)n3ncnc3N2)cc1Cl (stereo not drawn) | . | . | . | 4.7 | -4.4 | .
COc1cccc(C2CC(c3cccs3)=NN2C(=S)Nc2ccccc2)c1OC (stereo not drawn) | 23.6 | 0.8 | 0.6 | -7.0 | 6.7 | 43.0
CC1CCCCC1N1CN=C(Nc2nc3ccccc3s2)NC1 (stereo not drawn) | 4.6 | 1 | 1.1 | -4.3 | 4.8 | -12.5
O=C(O)CCC(NS(=O)(=O)c1ccc(-c2ccccc2)cc1)C(=O)O (stereo not drawn) | -2.7 | 1 | 1.1 | -0.2 | 1.6 | -12.9
COc1ccccc1Oc1ccc2c(c1)C(=O)N(c1ccc(Br)c3cccnc13)C2=O | -4.7 | 1 | 1.2 | -2.9 | 4.5 | -20.5
O=C(NC(NC(=S)Nc1ccc(Cl)cc1Cl)C(Cl)(Cl)Cl)c1cccc([N+](=O)[O-])c1 (stereo not drawn) | 7.1 | 0.9 | 0.1 | -7.4 | 5.5 | 88.5*
CS(=O)(=O)N(CC(=O)O)c1cc(Cl)cc(Cl)c1 | -13.4 | 1.1 | 1.1 | -4.6 | 7.0 | -14.0
Cc1cc(C(C)(C)C)cc(S(=O)(=O)NCCO)c1C | 42.5 | 0.6 | 3* | -4.0 | 5.2 | -196.9
COc1ccc(CC(=O)c2c(O)cc(O)cc2O)cc1OC | 77.0* | 0.2 | 0.1 | 5.3 | -3.3 | 88.2*
C#CCOC(=O)CCC(=O)Nc1cc(OC)nc(OC)n1 | -2.6 | 1 | 1 | 2.4 | -3.0 | 2.6
O=C(NCc1ccco1)c1cccc(NC(=O)c2ccccc2)c1 | 38.1 | 0.6 | 0.1 | 2.2 | -2.3 | 93.3*
O=C(NC(=S)Nc1cc([N+](=O)[O-])ccc1Cl)c1ccccc1 | 7.6 | 0.9 | 0.9 | -2.8 | 2.9 | 9.9
